About 83,000 compounds went through this panel and 20% of them were active in at least one assay; those are over-represented in the sample as a whole.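 Assay: single dose, 48 h. Readout: percent growth (0 = no net growth; negative = cell death). Active: <10.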 Unmarked numbers belong to inactive results. The source made the active and inactive calls.
Legend:
Assay in all cases: NCI-60 one-dose screen, 48 h (100 = growth as untreated, 0 = no growth, -100 = all killed)
Conditions in all cases: 10 µM unless noted
SK-MEL-2 melanoma = test system: SK-MEL-2 melanoma
EKVX NSCLC = test system: EKVX NSCLC
SN12C renal = test system: SN12C renal
UO-31 renal = test system: UO-31 renal
TK-10 renal = test system: TK-10 renal
ACHN renal = test system: ACHN renal
CAKI-1 renal = test system: CAKI-1 renal
CCRF-CEM leukemia = test system: CCRF-CEM leukemia
MOLT-4 leukemia = test system: MOLT-4 leukemia
A498 renal = test system: A498 renal

SMILES | growth (SK-MEL-2 melanoma) | growth (EKVX NSCLC) | growth (SN12C renal) | growth (UO-31 renal) | growth (TK-10 renal) | growth (ACHN renal) | growth (CAKI-1 renal) | growth (CCRF-CEM leukemia) | growth (MOLT-4 leukemia) | growth (A498 renal)
O=C(/C=C/c1ccc(C(F)(F)F)cc1)Nc1ccc(C=C2c3ccccc3C(=O)c3ccccc32)cc1 | 25.5% | 53.6% | 89.6% | 72.6% | 70.2% | 74.8% | 56.2% | 32.6% | 47.5% | 
CCc1c(Nc2ccccc2C)nc(N)[nH]c1=O | 109% | 94.5% | 100% | 90.7% | 105% | 106% | 90.9% | 100% | 99.4% | 
OCC(O)c1nc2ccc3[nH]ncc3c2c2c1CCCC2 (stereo unspecified) | 9.63% (active) | 5.55% (active) | 11.8% | 7.51% (active) | 4.51% (active) | 4.18% (active) | 7.54% (active) | 6.71% (active) | 1.37% (active) | 
O=C(COc1cccc(/C=C2\CSc3ccccc3C2=O)c1)Nc1nccs1 | 69.3% | 25.5% | 89.4% | 60.1% | 70% | 69.9% | 78.1% | 4.26% (active) | -51.1% (active) | 
COc1ccc(/C=N/C2=C(C#N)C(c3ccc(N(C)C)cc3)c3ccc4ccccc4c3O2)cc1 (stereo unspecified) | 62.6% | 61.3% | 72.3% | 46.5% | 132% | 66% | 19.6% | 63.1% | 54.4% | 
CC(C)CSc1nc(N)nc2c1ncn2C1OC(CO)C(O)C1O (stereo unspecified) | 111% | 93.2% | 94% | 95.2% | 107% | 94.6% | 82.8% | 102% | 110% | 
CC1=C[C@H]2c3c(c(O)c(O)c4oc5c(C)cccc5c(=O)c34)[C@H](c3cc(O)c(O)c4oc5c(C)cccc5c(=O)c34)[C@H]2C(C)(C)C1 | 20.9% | 23.5% | 10.6% | -27.2% (active) | 31.2% | 12.2% | 12.5% | 10.8% | 3.99% (active) | 
CCOC(=O)c1c(C)oc2ncnc(N3CCN(C(=O)COc4ccc(SC)cc4)CC3)c12 | 95.4% | 88.1% | 94.9% | 74.4% | 103% | 93.5% | 82.7% | 91.5% | 88.6% | 
COc1cccc(-c2nn(C(C)(C)C)cc2-c2ccnc(NCCCNS(=O)(=O)c3cccc4ccccc34)c2)c1 | 111% | 98.9% | 103% | 91.1% | 101% | 107% | 96.6% | 102% | 104% | 76.9%
O=[N+]([O-])c1ccccc1/C=N\NC(=S)N/N=C/c1ccccc1[N+](=O)[O-] | 56.6% | 70.5% | 86.3% | 27.4% | 46.8% | 78.8% | 42.2% | 82.7% | 37.8% | 
O=C1OC(c2ccccc2)C(O)=C1c1ccccc1 (stereo unspecified) | 117% | 104% | 98.9% | 79.7% | 110% | 103% | 95% | 89.7% | 90.1% | 100%
Cc1cc2nc(NC(=O)CN3CCN(CCN4C(=O)c5cccc6cccc(c56)C4=O)CC3)sc2cc1C | 107% | 82.1% | 72.9% | 68% | 95% | 85.1% | 88% | 71.5% | 45% | 
N=C(N)c1ccc(-c2ccc(-c3ccc4ccccc4c3)s2)s1 | 101% | 51.8% | -62.2% (active) | 55.6% | 19% | 25.7% | 59.2% | -27.8% (active) | -46.7% (active) | 66.6%
FC(F)(F)c1[nH]ncc1-c1nc2ccc3n[nH]c(C#Cc4cccnc4)c3c2c2c1CCCC2 | 65.8% | 30.1% | 37.9% | 19.8% | 46.4% | 22.6% | -7% (active) | 25.2% | 14.9% | 
CCN(CC)c1ccc(/C=N\NC(=O)/C=C/C=C/c2ccc3c(c2)OCO3)c(O)c1 | 65.7% | 52.2% | 54.1% | 25% | 37.8% | 25.6% | 29.3% | 21.7% | 18.3% | 
Cc1ccc(O)c(N2C(=NCc3ccco3)NS(=O)(=O)c3cnccc32)c1 | 106% | 101% | 101% | 91.2% | 124% | 106% | 68.4% | 61.2% | 87.9% | 109%
Nc1n[nH]c2cc(F)c([C@@H]3Nc4ccc5[nH]ncc5c4[C@H]4C5CCC(C5)[C@@H]34)cc12 (stereo partly specified) | 26.2% | 47.2% | 33.5% | 38.6% | 52.5% | 21.1% | 9.87% (active) | 16.6% | 16.1% | 
COC(=O)[C@@H]1CCCN1C(=O)[C@@H]1CCCN1C(=O)[C@H](Cc1ccccc1)NC(=S)Nc1cc(C(F)(F)F)cc(C(F)(F)F)c1 | -21.9% (active) | 75.7% | 95% | 75.5% | 85.1% | 72.2% | 72.3% | 53.4% | 50.1% | 
CC1=C[C@H]2c3c(c(O)c(O)c4oc5cc(O)ccc5c(=O)c34)[C@H](c3cc(O)c(O)c4oc5cc(O)ccc5c(=O)c34)[C@H]2C(C)(C)C1 | 44.8% | 51.1% | 28.7% | 46.5% | 56% | 37.9% | 40.3% | 27.1% | 25.3% | 
Cc1nn(-c2cc(=O)[nH]c3ccc(Cl)cc23)c(N)c1C#N | 100% | 92.3% | 102% | 70.7% | 133% | 99% | 85.8% | 101% | 110% | 
CC(C)c1c(C(=O)c2ccccc2)c(-c2ccccc2)c(-c2ccc(F)cc2)n1CC[C@@H](O)C[C@@H](O)CC(=O)O | 36.2% | 68.2% | 31.9% | 72% | 116% | 25.3% | 21.6% | 81.4% | 87.6% | 
O=[N+]([O-])c1ccc2c(c1)Cc1cc(F)ccc1-2 | 126% | 68.7% | 99% | 88.8% | 96.8% | 103% | 96.4% | 81.9% | 94.1% | 
O=C(O)c1ccc(N=CC(=O)c2ccc(-c3ccccc3)cc2)cc1 | 108% | 99.3% | 95.8% | 93.5% | 96.8% | 96.2% | 102% | -57.9% (active) | 99.9% | 
Cc1nn(-c2cc(=O)[nH]c3ccccc23)c(N)c1C#N | 103% | 96.3% | 101% | 67.5% | 112% | 101% | 87.5% | 102% | 106% | 
CCCCn1c(-c2ccc(C(=O)O/N=C(\N)c3ccc4c(c3)OCO4)cc2)nc(-c2ccccc2)c1-c1ccccc1 | 84.9% | 51.8% | 39.3% | -62.3% (active) | 37.1% | -85.8% (active) | 11.5% | -30% (active) | 7.23% (active) | 
O=C(COc1ccc(/C=C2\COc3ccccc3C2=O)cc1)Nc1nccs1 | 72.8% | 102% | 114% | 73.2% | 88.7% | 94.1% | 103% | 7.16% (active) | 22.5% | 
Nc1n[nH]c2ccc([C@@H]3Nc4ccc5[nH]ncc5c4[C@H]4C5C=CC(C5)[C@@H]34)cc12 (stereo partly specified) | 46.9% | 37.7% | 34.2% | 44.5% | 67.5% | 24.4% | 35.3% | 19.6% | 15.1% | 
CCOC(=O)c1c(C)oc2ncnc(N3CCN(C(=S)Nc4ccccc4)CC3)c12 | 95.3% | 91.2% | 92.7% | 75.1% | 100% | 92% | 79.6% | 92.3% | 91.3% | 

From PubChem BioAssay (NCI)
